Reference: PubChem BioAssay (NCI)
About 79,000 compounds went through this panel and 15% of them were active in at least one assay; those are over-represented in the sample as a whole. Calls of active or inactive are those of the source. Rule as the data show it: active = growth inhibition above about 70%; inactive = the rest.

Experiments:
[1] = NCI Yeast Anticancer Drug Screen. Data for the mec2-1 strain (AID 157); settings: S. cerevisiae mec2-1 strain, active compounds read high
Procedure, shortened: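 Readout is yeast growth inhibition, normalised to vehicle-treated controls, in the mec2-1 strain exposed to compound.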

[2] = NCI Yeast Anticancer Drug Screen. Data for the rad14 strain (AID 159);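 also: 0% = growth of vehicle-treated control cultures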; settings: S. cerevisiae rad14 strain growth inhibition, active compounds read high
Procedure, shortened: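 Readout: yeast growth inhibition, referenced to vehicle-only cultures. Strain bears a defined alteration in DNA damage repair.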

[3] = NCI Yeast Anticancer Drug Screen. Data for the sgs1 mgt1 strain (AID 161);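 also: 0% = growth of cultures given vehicle only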; settings: S. cerevisiae sgs1 mgt1 strain, active compounds read high
Procedure, shortened: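 Percent growth inhibition was derived by comparing compound-exposed mutant yeast with vehicle-exposed cultures. The strain carries alterations in DNA damage repair.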

[4] = NCI Yeast Anticancer Drug Screen. Data for the CLN2oe strain (AID 163);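 also: 0% = growth of vehicle-only control cultures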; settings: S. cerevisiae CLN2oe strain, active compounds read high
Procedure, shortened: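 Values reflect how much compound exposure reduced yeast growth, referenced to vehicle-exposed cells. Assay organism is a strain with a defined genetic change affecting cell-cycle control.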

[5] = NCI Yeast Anticancer Drug Screen. Data for the cln2 rad14 strain (AID 165);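 also: 0% = growth equal to vehicle treated cultures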; settings: S. cerevisiae cln2 rad14 strain, active compounds read high
Procedure, shortened: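 Relative to vehicle controls, growth inhibition of compound-treated cln2 rad14 yeast was recorded.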

[6] = NCI Yeast Anticancer Drug Screen. Data for the bub3 strain (AID 167); settings: S. cerevisiae bub3 mutant strain, active compounds read high
Procedure, shortened: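 Part of a panel of yeast mutants defective in DNA damage repair or cell cycle regulation. Each strain is grown with compound, and inhibition is calculated relative to solvent-treated cultures.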

[7] = NCI Yeast Anticancer Drug Screen. Data for the mlh1 strain (AID 171);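 also: 0% = growth of vehicle-treated control cultures of the same strain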; settings: S. cerevisiae mlh1 strain growth inhibition, active compounds read high
Procedure, shortened: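 Steps: expose the defined-mutant yeast strain to compound; expose a parallel culture to vehicle; measure growth; express compound effect as inhibition relative to the vehicle culture.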

[8] = NCI Yeast Anticancer Drug Screen. Data for the sgs1 strain (AID 173);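 also: 0% = growth of vehicle-only control cultures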; settings: S. cerevisiae sgs1 mutant, active compounds read high
Procedure, shortened: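 Treat defined-mutant yeast with compound; measure growth; calculate inhibition relative to vehicle-treated cells.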

[9] = NCI Yeast Anticancer Drug Screen. Data for the mlh1 rad18 strain (AID 175); settings: S. cerevisiae mlh1 rad18 strain growth inhibition, active compounds read high
Procedure, shortened: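 Test agents were incubated with a yeast strain of defined genotype (DNA damage repair defect). Inhibition of growth was derived by comparison with vehicle-exposed cultures.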

[10] = NCI Yeast Anticancer Drug Screen. Data for the rad18 strain (AID 177); settings: S. cerevisiae rad18 mutant growth inhibition, active compounds read high
Procedure, shortened: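 A genetically defined yeast mutant impaired in DNA damage repair was treated with test compounds, then its growth was measured against cultures receiving vehicle alone.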

[11] = NCI Yeast Anticancer Drug Screen. Data for the rad52 strain (AID 147);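 also: 0% = growth of vehicle-treated control cultures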; settings: S. cerevisiae rad52 mutant growth inhibition, active compounds read high
Procedure, shortened: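 Screen used a yeast mutant impaired in DNA repair. After compound exposure, growth was measured. Values reflect inhibition compared with vehicle-treated cells.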

[12] = NCI Yeast Anticancer Drug Screen. Data for the wt1 strain (AID 149);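 also: 0% = growth of vehicle-treated wt1 cultures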; settings: S. cerevisiae wt1 strain (SPY 50644) growth inhibition, active compounds read high
Procedure, shortened: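 The wt1 strain was treated with compounds, and growth was compared with vehicle-treated cultures to give inhibition.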

[13] = NCI Yeast Anticancer Drug Screen. Data for the rad50EPP+ strain (AID 151);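 also: 0% = growth of vehicle-treated control cultures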; settings: S. cerevisiae rad50 mutant strain, active compounds read high
Procedure, shortened: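 Exposing the rad50EPP+ strain to each compound, growth was compared with vehicle-only cultures to give inhibition.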

[14] = NCI Yeast Anticancer Drug Screen. Data for the mgt1 strain (AID 153); settings: S. cerevisiae mgt1 mutant growth inhibition, active compounds read high
Procedure, shortened: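 Genetically defined yeast (mgt1) treated with compound; inhibition of growth expressed against vehicle-treated controls.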

[15] = NCI Yeast Anticancer Drug Screen. Data for the rad50 strain (AID 155);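 also: 0% = growth of vehicle-only cultures of the same strain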; settings: S. cerevisiae rad50 strain growth inhibition, active compounds read high
Procedure, shortened: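 Cells are treated with compound, grown, and their growth is then scored against vehicle-only cultures of the same repair-deficient yeast strain.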

[16] = NCI Yeast Anticancer Drug Screen. Data for the wt2 strain (AID 169);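 also: 0% = growth of vehicle-treated yeast cultures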; settings: S. cerevisiae wt2 strain growth inhibition, active compounds read high
Procedure, shortened: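 Values express reduction in yeast growth under compound treatment, referenced to vehicle-treated cells.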

[17] = at 5.0 µM (retest, dose inferred, filed as 0.5)
[18] = at 50.0 µM (retest, dose inferred, filed as 5.0)

Measured: growth inhibition

CC(=O)NC(c1nc2cc(C)c(C)cc2[nH]1)c1nc2cc(C)c(C)cc2[nH]1
inactive: [1]; [17] 36% | [1]; at 11.0 µM 22% | [1]; at 33.0 µM 42% | [1]; at 50.0 µM 37.2% | [2]; at 1.2 µM -22% | [2]; at 3.7 µM -21% | [2]; at 11.0 µM -9% | [2]; at 33.0 µM 21% | [2]; at 100.0 µM 66% | [3]; [17] -16% | [3]; at 50.0 µM 57.5% | [4]; at 1.2 µM -11% | [4]; at 3.7 µM 2% | [4]; at 11.0 µM -18% | [4]; at 33.0 µM 12% | [4]; at 100.0 µM 62% | [5]; [17] 51% | [5]; at 50.0 µM 42.8% | [6]; at 1.2 µM -2% | [6]; at 3.7 µM 15% | [6]; [17] 16% | [6]; at 11.0 µM 22% | [6]; at 33.0 µM 56% | [6]; at 50.0 µM 63.1% | [7]; at 1.2 µM -45% | [7]; at 3.7 µM -33% | [7]; at 11.0 µM -17% | [7]; at 33.0 µM 19% | [7]; at 100.0 µM 64% | [8]; at 1.2 µM -4% | [8]; at 3.7 µM -2% | [8]; at 11.0 µM -1% | [8]; at 33.0 µM 36% | [9]; [17] 35% | [9]; at 50.0 µM 37.6% | [10]; at 1.2 µM -4% | [10]; at 3.7 µM 1% | [10]; at 11.0 µM 6% | [10]; at 33.0 µM 22% | [10]; at 100.0 µM 55%
active: [1]; [18] 94% | [1]; at 100.0 µM 78% | [3]; [18] 78% | [5]; [18] 92% | [6]; [18] 82% | [6]; at 100.0 µM 82% | [8]; at 100.0 µM 73% | [9]; [18] 95%

CC(C)=CCc1c2c(c(O)c3c(=O)c(-c4ccc(O)c(O)c4)coc13)C=CC(C)(C)O2
active: [11]; at 11.0 µM 96% | [11]; at 33.0 µM 93% | [11]; at 100.0 µM 87% | [12]; at 11.0 µM 79% | [12]; at 33.0 µM 93% | [12]; at 100.0 µM 89% | [14]; at 11.0 µM 94% | [14]; at 33.0 µM 92% | [14]; at 100.0 µM 87% | [15]; at 11.0 µM 93% | [15]; at 33.0 µM 93% | [15]; [18] 91% | [15]; at 50.0 µM 84.8% | [15]; at 100.0 µM 88% | [1]; at 11.0 µM 87% | [1]; at 33.0 µM 91% | [1]; [18] 93% | [1]; at 50.0 µM 88% | [1]; at 100.0 µM 85% | [2]; at 11.0 µM 91% | [2]; at 33.0 µM 91% | [2]; at 100.0 µM 87% | [3]; [18] 93% | [3]; at 50.0 µM 87.5% | [5]; [18] 92% | [5]; at 50.0 µM 83.5% | [6]; at 11.0 µM 90% | [6]; at 33.0 µM 93% | [6]; [18] 92% | [6]; at 50.0 µM 84.8% | [6]; at 100.0 µM 87% | [16]; at 11.0 µM 77% | [16]; at 33.0 µM 92% | [16]; at 100.0 µM 87% | [7]; at 11.0 µM 90% | [7]; at 33.0 µM 93% | [7]; at 100.0 µM 86% | [8]; at 11.0 µM 91% | [8]; at 33.0 µM 91% | [8]; at 100.0 µM 85% | [9]; [18] 90% | [9]; at 50.0 µM 85.1% | [10]; at 11.0 µM 94% | [10]; at 33.0 µM 93% | [10]; at 100.0 µM 89%
inactive: [11]; at 1.2 µM -32% | [11]; at 3.7 µM -19% | [12]; at 1.2 µM -20% | [12]; at 3.7 µM -32% | [13]; at 1.2 µM -63% | [13]; at 3.7 µM -42% | [13]; at 11.0 µM -21% | [13]; at 33.0 µM -8% | [13]; at 100.0 µM -31% | [14]; at 1.2 µM -55% | [14]; at 3.7 µM -33% | [15]; at 1.2 µM -36% | [15]; at 3.7 µM -17% | [15]; [17] -3% | [1]; at 1.2 µM -89% | [1]; at 3.7 µM -93% | [1]; [17] 30% | [2]; at 1.2 µM -72% | [2]; at 3.7 µM -68% | [3]; [17] 18% | [5]; [17] 23% | [6]; at 1.2 µM -29% | [6]; at 3.7 µM -28% | [6]; [17] 14% | [16]; at 1.2 µM -50% | [16]; at 3.7 µM -52% | [7]; at 1.2 µM 5% | [7]; at 3.7 µM 14% | [8]; at 1.2 µM -46% | [8]; at 3.7 µM -36% | [9]; [17] 43% | [10]; at 1.2 µM -24% | [10]; at 3.7 µM -4%

C[n+]1c(/C=C/c2ccc(/C=N/NC(=O)c3ccc(C(=O)N/N=C/c4ccc(/C=C/c5cn6ccccc6[n+]5C)cc4)cc3)cc2)cn2ccccc21
inactive: [12]; at 1.2 µM 25% | [13]; at 1.2 µM 58% | [14]; at 1.2 µM 42% | [1]; at 1.2 µM 62% | [2]; at 1.2 µM 62% | [3]; [17] 64% | [5]; [17] 33% | [6]; at 1.2 µM 41% | [6]; [17] 8% | [6]; [18] 4% | [16]; at 1.2 µM 45% | [7]; at 1.2 µM 52% | [8]; at 1.2 µM 56% | [10]; at 1.2 µM 46%
active: [11]; at 1.2 µM 80% | [11]; at 3.7 µM 97% | [11]; at 11.0 µM 97% | [11]; at 33.0 µM 96% | [11]; at 100.0 µM 93% | [12]; at 3.7 µM 88% | [12]; at 11.0 µM 95% | [12]; at 33.0 µM 97% | [12]; at 100.0 µM 95% | [13]; at 3.7 µM 97% | [13]; at 11.0 µM 95% | [13]; at 33.0 µM 95% | [13]; at 100.0 µM 91% | [14]; at 3.7 µM 99% | [14]; at 11.0 µM 99% | [14]; at 33.0 µM 97% | [14]; at 100.0 µM 94% | [15]; at 1.2 µM 87% | [15]; at 3.7 µM 98% | [15]; [17] 79% | [15]; at 11.0 µM 97% | [15]; at 33.0 µM 95% | [15]; [18] 96% | [15]; at 50.0 µM 88.7% | [15]; at 100.0 µM 89% | [1]; at 3.7 µM 99% | [1]; [17] 92% | [1]; at 11.0 µM 98% | [1]; at 33.0 µM 97% | [1]; [18] 98% | [1]; at 50.0 µM 90.8% | [1]; at 100.0 µM 94% | [2]; at 3.7 µM 98% | [2]; at 11.0 µM 97% | [2]; at 33.0 µM 97% | [2]; at 100.0 µM 92% | [3]; [18] 98% | [3]; at 50.0 µM 85.7% | [5]; [18] 98% | [5]; at 50.0 µM 85.7% | [6]; at 3.7 µM 98% | [6]; at 11.0 µM 98% | [6]; at 33.0 µM 97% | [6]; at 50.0 µM 90.9% | [6]; at 100.0 µM 93% | [16]; at 3.7 µM 98% | [16]; at 11.0 µM 96% | [16]; at 33.0 µM 98% | [16]; at 100.0 µM 97% | [7]; at 3.7 µM 99% | [7]; at 11.0 µM 98% | [7]; at 33.0 µM 97% | [7]; at 100.0 µM 94% | [8]; at 3.7 µM 98% | [8]; at 11.0 µM 99% | [8]; at 33.0 µM 98% | [8]; at 100.0 µM 95% | [9]; [17] 90% | [9]; [18] 98% | [9]; at 50.0 µM 91.7% | [10]; at 3.7 µM 98% | [10]; at 11.0 µM 95% | [10]; at 33.0 µM 96% | [10]; at 100.0 µM 93%
